High-throughput results (PubChem BioAssay)
Sampled rows, rich in hits. Any-hit rate of the full collection: about 10%.
BAZ2B block: BAZ2B (human) inhibition. Q9UIF8. hit rate 4.4% among 360,000. Potency, µM (titrated, usually from 114 µM), without a hit: at the top dose activity change, negative = inhibition, most hits filed as inhibitors. AlphaScreen BAZ2B-H3K14Ac peptide displacement; further: potency means the concentration at half of the fitted maximal effect; on the % scale 0 is the no-effect control and ±100 the full control effect; nearly all actives have a fitted effect of over 60% in size
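Compounds, titrated to a top concentration of 110 uM, were incubated 30 min at room temperature with preformed BAZ2B/acetyl-K14 H3 peptide complex (50 nM each). Proximity signal was measured by AlphaScreen after 20 min with beads.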
HP1b chromo inh: inhibitors of HP1-beta chromodomain binding to methylated histone tails. P83916. AlphaScreen HP1-beta / biotin-H3K9me3 peptide binding. Potency, µM (series often up to 114 µM), without a hit: at the top dose activity change, negative = inhibition, most hits filed as inhibitors. hit rate 0.56% among 390,000. AID 540317; further: potency means the concentration at half of the fitted maximal effect; nearly all actives have a fitted effect of over 70% in size
Target sequence (P83916 whole entry, looked up): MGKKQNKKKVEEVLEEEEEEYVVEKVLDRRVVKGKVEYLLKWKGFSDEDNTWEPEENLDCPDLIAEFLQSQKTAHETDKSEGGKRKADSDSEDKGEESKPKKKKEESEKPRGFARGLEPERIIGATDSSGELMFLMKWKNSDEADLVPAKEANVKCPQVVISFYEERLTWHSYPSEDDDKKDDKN
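Compound inhibition of the preformed complex between 50 nM HP1-beta and 50 nM biotinylated H3K9me3 peptide was read by AlphaScreen. Buffer was PBS pH 7.4 with 0.01% Tween-20. Incubations ran 30 min at room temperature, with 10 ug/mL donor/acceptor beads.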
CtBP-E1A blk: inhibitors of CtBP/E1A interaction; AlphaScreen GST-E1A/His-CtBP binding, 1536-well; hits give low values; activity change, % (concentration not given with the values); hit rate 0.49% among 340,000; AID 651724; in the data active means activity change below about -65%; inconclusive means mostly about -30% to -63%; further: on the % scale 0 is the no-effect control and ±100 the full control effect
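AlphaScreen with 125 nM GST-E1A and 125 nM His-CtBP (5X stocks) in Tris pH 8.0, 300 mM NaCl, BSA, Tween 20, TCEP. Compounds preincubated 2 h at 37 deg C, then glutathione donor/nickel acceptor beads added for 1 h at 37 deg C in dark.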
G9a block: blocks human histone lysine methyltransferase G9a. hit rate 8.8% among 350,000. Potency, µM (titrated, usually from 102 µM), for the others: at the highest dose activity, negative = inhibition, most hits filed as inhibitors. G9a H3K9 monomethylation, AlphaScreen, 2 h. Q96KQ7; further: potency means the concentration at half of the fitted maximal effect; on the % scale 0 is the no-effect control and ±100 the full control effect; nearly all actives have a fitted effect of over 75% in size
Target sequence (Q96KQ7 913-1193 limits assumed): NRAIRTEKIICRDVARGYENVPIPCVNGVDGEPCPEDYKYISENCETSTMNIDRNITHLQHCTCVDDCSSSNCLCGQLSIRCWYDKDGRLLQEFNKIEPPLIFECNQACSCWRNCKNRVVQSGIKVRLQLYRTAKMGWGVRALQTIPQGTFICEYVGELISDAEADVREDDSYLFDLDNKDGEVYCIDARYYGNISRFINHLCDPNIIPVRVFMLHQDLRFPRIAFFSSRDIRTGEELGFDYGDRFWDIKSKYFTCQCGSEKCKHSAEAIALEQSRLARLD
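G9a (20 nM) was preincubated 15 min with compound, then reacted 2 h at room temperature with 500 nM biotin-H3K9 peptide and 20 µM SAM. Monomethyl-H3K9 detected by AlphaScreen using anti-H3K9me1 antibody.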
Six1-Eya2 inh: blocks human Six1 binding to Eya2; Q15475+O00167; AlphaScreen GST-Six1/His-Eya2 binding, biochemical; hits give low values; activity change, % (concentration not given with the values); hit rate 0.56% among 360,000; AID 651725; in the data active means activity change below about -65%; inconclusive means mostly about -30% to -63%; further: on the % scale 0 is the no-effect control and ±100 the full control effect
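AlphaScreen luminescence read after one hour at 37 °C in darkness. Pin-transferred compounds met GST-Six1 and His-Eya2 protein (5X stock 250 nM/500 nM) plus glutathione donor and Ni-chelate acceptor beads (5X, 50 ug/mL).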
JMJD2A Tudor inh: blocks the human JMJD2A Tudor domain; O75164; AlphaScreen JMJD2A-Tudor / H3K4me3 peptide binding; Potency, µM (titrated, usually from 114 µM), without a hit: at the top dose activity change, negative = inhibition, usual class: inhibitors; hit rate 4.4% among 390,000; AID 504339; further: potency means the concentration at half of the fitted maximal effect; on the % scale 0 is the no-effect control and ±100 the full control effect; nearly all actives have a fitted effect of over 50% in size
Active calls of the source: *; u = inconclusive; x = no result given; [ ] = remark or other dose. Unless noted, the call rests on the fitted dose curve; in most records, active means well fitted inhibition curve with a large enough effect; inconclusive means small, poorly fitted or top-dose-only effect; inactive means no such curve, though single readings can be large or run the other way.

SMILES | BAZ2B block | HP1b chromo inh | CtBP-E1A blk | G9a block | Six1-Eya2 inh | JMJD2A Tudor inh
Cc1[nH]c2c(ccc3ccccc32)c1C1C(CCN)C1(C)C (stereo not drawn) | 56µM* | -7% | -25 | -44%[59 µM] | u | 56µM*
CC(=O)Nc1cccc(C(=O)NNC(=O)c2ccc(NS(=O)(=O)c3cccs3)cc2)c1 | x | x | 6 | x | -17 | x
Cc1ccc(N/N=C/c2c(C)c(C#N)c(=O)n(C)c2O)cc1C | 56µM* | -20% | -18 | 0.79µM* | 0 | 11µM*
CCCCCn1c(CCCNC(=O)c2ccc(Cl)cc2)nc2ccccc21 | 2% | 14% | x | -7%[59 µM] | x | -19%
CCC(CC)C(=O)NN(C(=O)c1ccncc1)C1CC(=O)N(c2ccccc2)C1=O (stereo not drawn) | 5% | 19% | 7 | -2% | -5 | -15%
NC(=O)c1c(NC(=O)Cc2cccs2)sc2c1CCC2 | -6% | 37% | -9 | 19%[12.7 µM] | -11 | -11%
CCc1cc(=O)oc2cc(C)c(CN3CCCC(C)C3)c(O)c12 (stereo not drawn) | 22µM* | -31% | 2 | u | -24 | 35µM*
O=C1/C(=C/c2ccco2)SC(=S)N1CCC(=O)N1CCCCC1CCO (stereo not drawn) | 50µM* | 37% | x | 45µM* | u | -5%
Cc1c(OCC(=O)NC(Cc2ccc(Cl)cc2)C(=O)O)ccc2c1oc(=O)c1ccccc12 (stereo not drawn) | 56µM* | 14% | -1 | -1%[12.7 µM] | -13 | -30%
CC(C)c1ccc(NC(=O)CCC(=O)NCc2ccco2)cc1 | 0% | 11% | 0 | 26% | -1 | -17%
CCCCN(CC)C(=O)CSc1nc2c(sc3ccccc32)c(=O)n1CCc1ccccc1 | 0% | 52% | x | 2%[59 µM] | x | -7%
Cc1ccc(C2=NOC(=O)/C2=C\C=C\c2ccccc2)cc1 | 35µM* | -30% | 0 | 2.8µM* | 0 | 50µM*
Cc1ccc(C2C(C#N)=C(N)SC(N)=C2C#N)c(C)c1 | 3% | 49% | 2 | u | -1 | 89µM*
CN(C)/C=C1/C=C(c2ccccc2)OC1=O | -32% | -15% | 7 | 35µM* | 4 | -28%
Oc1ccc(/C=N/NC(=S)Nc2cccnc2)cc1O | u | u | -6 | u | -23 | -32%
CN(C)c1oc(-c2ccccc2Cl)nc1C#N | u | -44% | 18 | u | -28 | -21%
CCOc1ccccc1-n1c(=S)sc2c(=O)n(-c3ccc(C)cc3)c(=S)[nH]c21 | -23% | -18% | -21 | 10µM* | -12 | u
COc1ccc2cc(CCNC(=O)c3ccco3)c(=O)[nH]c2c1 | 0% | 38% | -3 | 45µM* | -6 | -6%
c1ccc2[nH]c(CN3CCCCCC3)nc2c1 | -15% | 25% | 1 | 28µM* | 0 | -16%
COC(=O)c1nn(-c2ccc(OC)cc2)c(=O)cc1Sc1ccc(C)cc1 | -9% | 34% | -1 | 3% | -4 | -15%
Cc1cccc(OCC(=O)NC(Cc2c[nH]c3ccccc23)C(=O)O)c1C (stereo not drawn) | -25% | -6% | -6 | 40µM* | -7 | -29%
CCOC(=O)c1sc(NC(=O)COc2ccc3c(c2)OCO3)nc1C | -2% | 43% | -3 | 40µM* | -4 | 1%
CCN(Cc1ccccc1)C(=O)C1CCN(Cc2sccc2C)CC1 | -37% | u | -17 | 8.9µM* | 4 | 2.8µM*
COc1ccc(C(O)(C(=O)NNc2ccc(C)cc2)c2cccs2)cc1 (stereo not drawn) | -6% | 31% | -6 | 6%[2.33 µM] | -3 | -19%
CCOC(=O)N1CCC(N2Cc3cccc(C(=O)NCc4ccc(C)cc4)c3C2=O)CC1 | -12% | 15% | -1 | u | 0 | -31%
CN1CCN(C(c2ccc(Br)cc2)c2cc(Cl)c3cccnc3c2O)CC1 (stereo not drawn) | 45µM* | u | -90* | 7.9µM* | u | 50µM*
c1ccc(-c2nc(-c3cccnc3)n[nH]2)cc1 | -1% | x | x | 21%[59 µM] | x | x
Cn1c(N/N=C/c2c[nH]c3ccccc23)nc2ccccc21 | 32µM* | -37% | -16 | u | -29 | 50µM*
Cc1cc(-c2csc(NC(=O)c3ccc(C#N)cc3)n2)c(C)n1Cc1ccccc1 | 8% | 29% | -13 | 45µM* | 2 | -26%
